Assay [1] concerns the target Lysosomal acid glucosylceramidase (Homo sapiens) (UniProt P04062). The assay is described as follows: Glucocerebrosidase-p2 (AID 348; in the data active = potency below about 10 µM; note: potency is the fitted concentration of half-maximal effect). The conditions noted are these: purified GBA, blue fluorogenic substrate, 40 min. In outline:
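Compounds titrated from 0.6 nM upwards against 0.2 nM enzyme in pH 5.9 citric acid/KH2PO4, taurocholate, tween-20; blue fluorogenic substrate 80 uM, 40 min room temperature, stopped and read Ex 365/Em 440 for AC50.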

Assay [2] concerns the target Cytochrome P450 1A2 (Homo sapiens) (UniProt P05177). Kind of assay: p450-cyp1a2 (AID 410; calls by dose curve; note: potency is the fitted concentration of half-maximal effect). The conditions noted are these: recombinant CYP1A2, luciferin-ME demethylation, luminescence; series mostly up to 11.4 µM. In outline:
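Human CYP1A2 (20nM) demethylated Luciferin-ME at its Km (100uM) in 100mM KPO4. After 10 min compound preincubation, NADPH regeneration ran the reaction 60 min at room temperature. Luciferin was read by luminescence, normalized to 57 uM furafylline.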

Assay [3] is described as follows: Stat Signaling Pathway (AID 446).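 Note: ME-180 cervical cancer cells given 40 pM IL-6 alongside compound; SIE-controlled beta-lactamase reporter measured as 460/530 nm FRET emission ratio; % is set by controls: 0 for no effect and ±100 for the full control effect.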 The settings on record: ME-180 (cervical carcinoma) SIE beta-lactamase reporter, IL-6 stimulated, 5 h; at 7.69 µM (top of the series) unless noted. The method in brief:
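ME-180 cells carrying a SIE-driven beta-lactamase reporter are stimulated with 40 pM IL-6 for 5 h at 37C in the presence of compound. The 460/530 nm FRET substrate ratio is read after 2.5 h at RT. Data are normalised to 300 pM IL-6 and to 125 nM JAK inhibitor controls.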

The target of assay [4] is Glucocorticoid receptor (Homo sapiens) (UniProt P04150). The assay is described as follows: GR-GFP Redistribution (AID 450;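 active = compounds whose dose series gives a full or clear partial fitted curve of increased nuclear translocation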; note: potency is the fitted concentration of half-maximal effect). The conditions noted are these: U2OS GR-GFP nuclear translocation, laser cytometry, 2 h.
For assay [5] the target is unchanged. Kind of assay: GR-EFC Redistribution (AID 451; calls by dose curve; note: potency is the fitted concentration of half-maximal effect). The settings on record: CHO-K1 GR-EFC translocation, beta-gal luminescence, 2 h. The method in brief:
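CHO-K1 cells expressing nuclear EA and GR-ED fragments of b-gal; compounds titrated up to 46 uM final, 2 h at 37 C. GR nuclear translocation read as complemented b-gal luminescence after 1 h RT detection.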

For assay [6], the target named is Mitogen-activated protein kinase 10 (Mus musculus) (UniProt Q61831). The assay is described as follows: JNK3 AlphaScreen Assay (AID 530).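 Note: kinase came from lysate of stimulated human HepG2 cells; signal reports phosphorylation of biotinylated GST-cJun 1-79 at Ser73 with 10 µM ATP; % is set by controls: 0 for no effect and ±100 for the full control effect.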 The conditions noted are these: JNK3 lysate, c-Jun phosphorylation; series mostly up to 11.4 µM. In outline:
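qHTS format: compounds tested as titrations against IL-1beta/TNF-alpha-activated HepG2 lysate JNK3 with biotin-GST-cJun substrate and 10 uM ATP at room temperature. Loss of anti-phospho-cJun AlphaScreen signal indicates inhibition.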
On the technique in general: Bead proximity is the source of the signal in Alpha formats.

Assay [7] addresses 3',5'-cyclic-AMP phosphodiesterase 4B (Homo sapiens) (UniProt Q07343). The assay is described as follows: qHTS Assay for Inhibitors of PDE-IV (AID 607; active = well fitted activation curve with a large enough effect in the main read-out, with a control signal flat, not every such curve was filed as active; note: % of control where 0% means no effect). The conditions noted are these: HEK293 ACTOne CNG channel cells, membrane potential fluorescence; series mostly up to 22.9 µM. The method in brief: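 HEK293 ACTOne cells with CNG channel (1000/well), endogenous PDE4; membrane potential dye, compounds up to 22.9 uM final. Fluorescence Ex 535/Em 590; RO 20-1724 (100 uM final) as reference.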
On the technique in general: qHTS replaces the single test concentration by a dilution series.

The target of assay [8] is Cytochrome P450 2D6 (Homo sapiens) (UniProt P10635). Kind of assay: qHTS Assay for Inhibitors and Substrates of Cytochrome P450 2D6 (AID 891; active = well fitted curve in the direction sought with a large enough effect; an effect the other way counts as inactive or inconclusive; note: potency is the fitted concentration of half-maximal effect; nearly all actives have a fitted effect of over 60% in size). The conditions noted are these: recombinant CYP2D6, luciferin-ME EGE luminescence; series mostly up to 11.4 µM. The method in brief:
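Human CYP2D6 (5 nM) with 30 uM Luciferin-ME EGE (at Km) in 100 mM KPO4, compound preincubated 10 min, then NADPH regeneration system for 60 min at room temperature. Luciferin read by luminescence; normalized to 1.43 uM quinidine.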

The nature of assay [9]: NFAT Signaling Pathway (AID 444).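 Note: carbachol stimulus at about its EC50 of 1 µM final; % is set by controls: 0 for no effect and ±100 for the full control effect.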 The conditions noted are these: Jurkat NFAT-bla M1, carbachol, beta-lactamase ratio, 5 h; at 7.69 µM (top of the series) unless noted. The method in brief: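 Jurkat cells with NFAT-driven β-lactamase reporter and co-expressed M1 receptor, stimulated with carbachol (final 1 uM, ~EC50), compound titration, 5 h at 37 °C. CCF4 loaded 1 h at RT; 460/530 nm ratio gave %activity and AC50.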

The target of assay [10] is Cytochrome P450 2C19 (Homo sapiens) (UniProt P33261). The assay is described as follows: qHTS Assay for Inhibitors and Substrates of Cytochrome P450 2C19 (AID 899; active = well fitted curve in the direction sought with a large enough effect; an effect the other way counts as inactive or inconclusive; note: potency is the fitted concentration of half-maximal effect; nearly all actives have a fitted effect of over 60% in size). The conditions noted are these: recombinant CYP2C19, luciferin-H EGE luminescence; series mostly up to 11.4 µM. The method in brief: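 5 nM human CYP2C19 with 10uM Luciferin-H EGE (at KM) in 50mM KPO4, compound preincubated 10 min at 37C, then NADPH regeneration for 60 min at 37C. Luciferin read by luminescence after detection reagent; normalized to 57uM ketoconazole as full inhibition.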

The target of assay [11] is Cytochrome P450 3A4 (Homo sapiens) (UniProt P08684). The assay is described as follows: qHTS Assay for Activators of Cytochrome P450 3A4 (AID 885; active = well fitted curve in the direction sought with a large enough effect; an effect the other way counts as inactive or inconclusive; note: nearly all actives have a fitted effect of over 65% in size). The settings on record: recombinant CYP3A4, Luciferin-PPXE luminescence, 60 min; series mostly up to 11.4 µM. The method in brief: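 Human CYP3A4 (20 nM) with Luciferin-PPXE at 25 uM (its KM) in 200 mM KPO4; 10 min compound preincubation, then NADPH regeneration and 60 min reaction at RT. Luciferin read by luminescence; normalized to 57 uM ketoconazole full inhibition.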

Assay [12] shares this target. The assay is described as follows: qHTS Assay for Inhibitors and Substrates of Cytochrome P450 3A4 (AID 884; active = well fitted curve in the direction sought with a large enough effect; an effect the other way counts as inactive or inconclusive; note: potency is the fitted concentration of half-maximal effect; nearly all actives have a fitted effect of over 50% in size). The conditions noted are these: recombinant CYP3A4, Luciferin-PPXE luminescence; series mostly up to 57.1 µM. The method in brief: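 20 nM human CYP3A4 with 25 uM Luciferin-PPXE (at KM) in 200 mM KPO4, preincubated 10 min with compound; NADPH regeneration started a 60 min RT reaction. Luciferin detected by luminescence, normalized to 57 uM ketoconazole as full inhibition.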

We go through 8 compounds from PubChem BioAssay (NCATS).

A number with no mark means an inactive call. Inconclusive results are not listed. The source made the active and inactive calls. Unless noted, calls come from the whole dose curve; as a rule, active = well fitted curve in either direction with a large enough effect (not every such curve was filed as active); inconclusive = small, poorly fitted or top-dose-only effect, or another doubt; inactive = flat fitted curve, though single readings scatter.

Sequence of Glucocorticoid receptor (Homo sapiens) (P04150 whole entry, looked up): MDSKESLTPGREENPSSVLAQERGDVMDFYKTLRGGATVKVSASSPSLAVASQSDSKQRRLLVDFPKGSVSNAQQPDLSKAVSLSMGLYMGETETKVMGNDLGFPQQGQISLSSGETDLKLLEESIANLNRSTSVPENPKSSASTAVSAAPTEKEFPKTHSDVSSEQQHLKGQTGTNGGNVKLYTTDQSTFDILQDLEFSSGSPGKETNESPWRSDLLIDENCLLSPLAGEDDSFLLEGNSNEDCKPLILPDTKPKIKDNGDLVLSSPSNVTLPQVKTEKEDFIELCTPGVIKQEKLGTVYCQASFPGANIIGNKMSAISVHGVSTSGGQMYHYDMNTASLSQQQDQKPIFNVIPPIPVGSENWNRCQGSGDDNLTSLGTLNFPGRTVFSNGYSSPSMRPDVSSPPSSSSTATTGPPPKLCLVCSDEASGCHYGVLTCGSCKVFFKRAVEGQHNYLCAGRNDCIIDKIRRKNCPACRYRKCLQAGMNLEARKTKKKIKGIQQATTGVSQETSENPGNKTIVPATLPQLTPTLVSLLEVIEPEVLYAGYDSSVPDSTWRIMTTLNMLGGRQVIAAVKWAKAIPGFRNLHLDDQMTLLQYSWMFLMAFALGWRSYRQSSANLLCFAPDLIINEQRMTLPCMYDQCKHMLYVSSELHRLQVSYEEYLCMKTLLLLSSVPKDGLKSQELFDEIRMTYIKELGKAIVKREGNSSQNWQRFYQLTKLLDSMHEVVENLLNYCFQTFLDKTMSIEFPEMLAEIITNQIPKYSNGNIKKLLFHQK
Sequence of Lysosomal acid glucosylceramidase (Homo sapiens) (P04062 whole entry, looked up): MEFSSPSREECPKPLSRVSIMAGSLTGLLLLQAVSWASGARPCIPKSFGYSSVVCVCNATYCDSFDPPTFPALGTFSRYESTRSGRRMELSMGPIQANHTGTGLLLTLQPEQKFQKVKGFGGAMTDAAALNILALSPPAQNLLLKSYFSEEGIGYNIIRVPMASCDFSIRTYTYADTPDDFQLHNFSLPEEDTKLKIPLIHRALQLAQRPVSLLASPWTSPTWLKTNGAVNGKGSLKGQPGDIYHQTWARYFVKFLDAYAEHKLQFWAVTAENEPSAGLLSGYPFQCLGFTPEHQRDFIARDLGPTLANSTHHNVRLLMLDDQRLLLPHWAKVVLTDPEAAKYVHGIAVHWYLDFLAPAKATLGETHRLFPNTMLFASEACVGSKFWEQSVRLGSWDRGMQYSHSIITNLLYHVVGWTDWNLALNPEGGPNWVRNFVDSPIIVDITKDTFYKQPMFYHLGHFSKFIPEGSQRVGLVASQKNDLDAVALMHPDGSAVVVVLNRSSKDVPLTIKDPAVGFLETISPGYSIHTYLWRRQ
Sequence of Cytochrome P450 3A4 (Homo sapiens) (P08684 whole entry, looked up): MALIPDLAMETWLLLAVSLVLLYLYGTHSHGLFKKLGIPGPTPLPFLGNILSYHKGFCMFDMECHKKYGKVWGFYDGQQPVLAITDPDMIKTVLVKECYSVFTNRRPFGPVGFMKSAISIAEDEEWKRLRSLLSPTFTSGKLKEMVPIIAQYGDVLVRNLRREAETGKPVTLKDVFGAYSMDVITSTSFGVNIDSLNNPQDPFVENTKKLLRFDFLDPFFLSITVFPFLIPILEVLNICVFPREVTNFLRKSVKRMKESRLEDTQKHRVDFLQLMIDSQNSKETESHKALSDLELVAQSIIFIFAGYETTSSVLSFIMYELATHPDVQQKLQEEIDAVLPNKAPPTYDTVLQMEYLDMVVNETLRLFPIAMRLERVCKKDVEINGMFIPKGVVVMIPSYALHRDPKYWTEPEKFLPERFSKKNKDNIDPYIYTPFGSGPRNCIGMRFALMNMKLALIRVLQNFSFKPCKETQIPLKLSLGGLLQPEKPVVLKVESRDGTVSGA
Sequence of Cytochrome P450 1A2 (Homo sapiens) (P05177 whole entry, looked up): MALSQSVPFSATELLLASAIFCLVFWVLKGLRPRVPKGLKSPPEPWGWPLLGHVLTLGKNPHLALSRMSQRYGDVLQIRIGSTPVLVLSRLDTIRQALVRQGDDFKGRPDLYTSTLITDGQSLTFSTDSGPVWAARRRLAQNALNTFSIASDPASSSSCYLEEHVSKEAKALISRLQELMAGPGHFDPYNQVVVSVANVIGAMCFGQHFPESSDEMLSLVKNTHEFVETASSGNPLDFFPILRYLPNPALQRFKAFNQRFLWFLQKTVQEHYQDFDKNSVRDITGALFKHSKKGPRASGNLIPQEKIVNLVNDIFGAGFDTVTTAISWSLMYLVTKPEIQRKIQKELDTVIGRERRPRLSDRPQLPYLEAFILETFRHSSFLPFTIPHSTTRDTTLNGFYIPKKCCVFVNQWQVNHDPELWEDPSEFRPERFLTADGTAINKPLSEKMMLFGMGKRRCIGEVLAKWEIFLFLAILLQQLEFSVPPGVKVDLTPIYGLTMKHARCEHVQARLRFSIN
Sequence of 3',5'-cyclic-AMP phosphodiesterase 4B (Homo sapiens) (Q07343 whole entry, looked up): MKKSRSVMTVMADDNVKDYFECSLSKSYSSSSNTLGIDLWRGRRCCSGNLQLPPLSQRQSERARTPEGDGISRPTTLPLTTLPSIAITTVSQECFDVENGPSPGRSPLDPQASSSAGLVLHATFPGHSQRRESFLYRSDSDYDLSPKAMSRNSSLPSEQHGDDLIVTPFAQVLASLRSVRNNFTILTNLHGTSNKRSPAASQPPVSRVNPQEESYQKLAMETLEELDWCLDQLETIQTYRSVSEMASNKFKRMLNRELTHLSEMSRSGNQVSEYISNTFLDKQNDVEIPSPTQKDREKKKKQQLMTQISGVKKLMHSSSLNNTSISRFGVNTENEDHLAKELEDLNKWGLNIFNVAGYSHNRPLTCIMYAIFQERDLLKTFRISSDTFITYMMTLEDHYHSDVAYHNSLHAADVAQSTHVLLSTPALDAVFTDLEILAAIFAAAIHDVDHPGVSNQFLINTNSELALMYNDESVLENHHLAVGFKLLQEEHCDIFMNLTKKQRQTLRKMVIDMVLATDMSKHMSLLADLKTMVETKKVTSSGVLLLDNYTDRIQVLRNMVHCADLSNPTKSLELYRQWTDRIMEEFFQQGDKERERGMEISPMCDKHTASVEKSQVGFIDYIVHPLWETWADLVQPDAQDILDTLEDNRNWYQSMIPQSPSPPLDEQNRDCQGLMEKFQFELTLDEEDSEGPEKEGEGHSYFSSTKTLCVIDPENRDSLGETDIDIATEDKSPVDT
Sequence of Cytochrome P450 2D6 (Homo sapiens) (P10635 whole entry, looked up): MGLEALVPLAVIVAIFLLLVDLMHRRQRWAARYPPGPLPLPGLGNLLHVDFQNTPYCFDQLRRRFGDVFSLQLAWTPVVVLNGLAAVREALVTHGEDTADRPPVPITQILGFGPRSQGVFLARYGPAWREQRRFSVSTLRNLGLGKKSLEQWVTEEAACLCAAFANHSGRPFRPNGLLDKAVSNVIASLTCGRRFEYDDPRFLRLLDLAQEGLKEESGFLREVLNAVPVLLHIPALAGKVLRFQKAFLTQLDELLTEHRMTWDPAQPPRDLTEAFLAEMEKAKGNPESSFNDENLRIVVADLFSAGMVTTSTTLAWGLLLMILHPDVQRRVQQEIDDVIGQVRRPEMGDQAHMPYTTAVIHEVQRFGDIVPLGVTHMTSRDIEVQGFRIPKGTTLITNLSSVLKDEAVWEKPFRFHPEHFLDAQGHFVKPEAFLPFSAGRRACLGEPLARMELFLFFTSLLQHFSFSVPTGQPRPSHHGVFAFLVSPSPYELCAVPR
Sequence of Cytochrome P450 2C19 (Homo sapiens) (P33261 whole entry, looked up): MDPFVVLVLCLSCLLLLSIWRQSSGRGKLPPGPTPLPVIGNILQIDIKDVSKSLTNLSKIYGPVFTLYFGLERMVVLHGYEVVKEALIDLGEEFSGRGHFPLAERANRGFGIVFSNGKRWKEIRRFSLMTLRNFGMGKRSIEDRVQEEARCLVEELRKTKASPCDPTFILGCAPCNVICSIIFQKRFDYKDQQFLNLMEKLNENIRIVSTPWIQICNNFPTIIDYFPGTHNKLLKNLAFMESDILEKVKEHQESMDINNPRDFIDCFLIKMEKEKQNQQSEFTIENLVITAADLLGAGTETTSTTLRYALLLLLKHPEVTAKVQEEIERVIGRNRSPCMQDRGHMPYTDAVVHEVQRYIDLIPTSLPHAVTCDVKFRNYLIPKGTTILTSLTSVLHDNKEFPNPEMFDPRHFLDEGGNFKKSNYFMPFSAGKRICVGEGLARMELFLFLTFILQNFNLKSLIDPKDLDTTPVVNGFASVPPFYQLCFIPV

`CN(C)CCCN1c2ccccc2Sc2ccc3ccccc3c21`: the Potency is greater than 11.4 µM in [1], greater than 46 µM in assay [4], greater than 9.22 µM in assay [5] and 1.26 µM (active) in assay [8]. The activity change, negative = inhibition in [2] is -2.2% [at 2.29 µM]. Besides, the activity, negative = inhibition in [3] was 3.27%. Moreover, the Potency entry in [6] and in [7] was “inactive” in each case.

With `C=C(C)COc1ccc2c(c1)CCC1C2CC[C@]2(C)C(=O)/C(=N/O)CC12` (some centres undefined), the Potency is greater than 11.4 µM in assay [1], greater than 46 µM in [4] and greater than 9.22 µM in assay [5]. Moreover, the Potency result in [2] and in [6] was “inactive” throughout. In addition, the activity, negative = inhibition in [3] is 9.84%.

In the case of `CN(C)CCCN1c2ccc3ccccc3c2Sc2cccc(Cl)c21`, the Potency in [1] is greater than 11.4 µM; in [2], 1 µM (active); in assay [4], greater than 46 µM; in assay [5] it was greater than 9.22 µM; in [8], 0.501 µM (active); in assay [10], 5.01 µM (active). For the same compound, the activity change, negative = inhibition in [9] is 1.06%. Moreover, in assay [3], the activity, negative = inhibition was 2.06%. Moreover, the Potency result in [6] and in [7] was “inactive” throughout.

`Cc1ccc(-c2nc(-c3nccc4ccccc34)oc2-c2ccccc2)cc1`: the Potency in assay [1] is greater than 11.4 µM; in assay [2], 2.51 µM (active); in assay [4] it was greater than 46 µM; in assay [5] it was greater than 9.22 µM. Besides, the activity, negative = inhibition in assay [3] is 24.1%. In addition, the Potency entry in assay [6], in assay [7] and in assay [11] was “inactive” throughout.

`CSc1ccc2c(c1)N(CCCN(C)C)c1ccccc1S2`: the Potency is greater than 11.4 µM in assay [1]; 1.26 µM (active) in assay [2]; greater than 46 µM in assay [4]; greater than 9.22 µM in assay [5]; 0.501 µM (active) in [8]. Further, the activity, negative = inhibition in assay [3] was 2.23%. In addition, the Potency result in assay [6] and in assay [7] was “inactive” in each case.

For `OC[C@@H]1O[C@@H](N2CCN([C@@H]3O[C@@H](CO)[C@@H](O)[C@H](O)[C@H]3O)CC2)[C@@H](O)[C@H](O)[C@H]1O`, the Potency in [1] was greater than 11.4 µM; in assay [4] it was greater than 46 µM; in [5], greater than 9.22 µM. For the same compound, the activity change, negative = inhibition in [2] is -9.7% [at 2.29 µM]; in assay [9], -2.18%. For the same compound, in assay [3], the activity, negative = inhibition was -5.46%. For the same compound, the Potency entry in assay [6] and in [7] was “inactive” throughout.

As to `CCCCNN`, the Potency was greater than 11.4 µM in assay [1], greater than 46 µM in [4] and greater than 9.22 µM in assay [5]. For the same compound, the activity change, negative = inhibition in assay [2] is -6.5% [at 2.29 µM]; in assay [9], 9.69%. For the same compound, the activity, negative = inhibition in assay [3] is 4.29%. Besides, the Potency entry in assay [6] and in assay [7] was “inactive” in each case.

Regarding `COCCn1c(=O)c(CCc2ccccc2)nc2cnc(Oc3cccc(Cl)c3)nc21`, the Potency in assay [1] was greater than 11.4 µM; in assay [2] it was 3.98 µM (active); in [4] it was greater than 9.22 µM; in [5], greater than 46 µM; in assay [12], 0.794 µM (active). Further, in assay [9], the activity change, negative = inhibition was -14.7%. In addition, the activity, negative = inhibition in [3] is -17.3%. In [11], the Potency entry is “inactive”.
